# According to PubChem BioAssay:
# Activity calls are given as the source filed them. Unless noted, how the calls were made is not given here.
# Key:
# [1] = tested on: XIP peptide (Xip251-270) binding; assay: small-molecule binders of XIP peptide, primary screen, biochemical, small-molecule microarray, fluorescence 635/667 nm, 0.1 µg/mL protein (AID 1182); settings: fluorescent protein binding, 635 nm, higher = more signal, called active from +8 up or from −8 down
# [2] = tested on: XIP peptide (Xip251-270); assay: small-molecule binders of XIP peptide, primary screen, biochemical, small-molecule microarray, fluorescence 635/667 nm, 0.5 µg/mL protein (AID 1183); settings: small-molecule microarray binding, fluorescence 635 nm; higher = more signal
# [3] = Plasmodium falciparum growth inhibition, primary screen, strain 3D7, DAPI fluorescence, 100 nL (AID 1184);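 further: parasites grown inside human red blood cells in medium with human serum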; settings: P. falciparum 3D7 growth, 3 d, higher = more signal
# [4] = target: Homeobox protein Hox-A13 (Mus musculus) (UniProt Q62424); assay: inhibitors of HoxA13-DNA binding, primary screen, biochemical, fluorescence polarization, labeled oligonucleotide (AID 1185); settings: 15 min, higher = more signal, called active from +8 up or from −8 down
# Homeobox protein Hox-A13 (Mus musculus), sequence (Q62424 whole entry, looked up): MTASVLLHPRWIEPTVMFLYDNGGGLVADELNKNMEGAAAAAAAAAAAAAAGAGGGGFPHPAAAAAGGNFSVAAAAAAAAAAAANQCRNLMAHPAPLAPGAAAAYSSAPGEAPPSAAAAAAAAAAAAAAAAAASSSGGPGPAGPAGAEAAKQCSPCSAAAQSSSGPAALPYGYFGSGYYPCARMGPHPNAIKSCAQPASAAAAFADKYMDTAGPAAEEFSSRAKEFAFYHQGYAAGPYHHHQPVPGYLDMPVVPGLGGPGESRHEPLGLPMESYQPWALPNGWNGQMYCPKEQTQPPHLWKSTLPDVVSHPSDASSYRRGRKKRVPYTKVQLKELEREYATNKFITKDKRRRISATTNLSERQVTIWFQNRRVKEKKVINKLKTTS
# [5] = inhibitors of hydroxyurea-induced Chk1 phosphorylation, primary screen, imaging, HeLa, phospho-Chk1 antibody, percent positive cells (AID 1186); settings: hydroxyurea-induced phospho-Chk1 immunofluorescence imaging, higher = more signal
# [6] = inhibitors of hydroxyurea-induced Chk1 phosphorylation, primary screen, imaging, HeLa, phospho-Chk1 nuclear intensity (AID 1187); settings: hydroxyurea-induced phospho-Chk1 immunofluorescence imaging, higher = more signal
SMILES,composite z-score [1],composite z-score [2],z-score [3],z-score [4],z-score [5],z-score [6]
C=CCNC(=O)[C@H]1[C@@H]2C(=O)O[C@@H](c3ccccc3)[C@@H](c3ccccc3)N2[C@@H](c2ccc(OCCO)cc2)[C@]12C(=O)N(C(=O)OCCOC)c1ccc(C#CC3=CCCCC3)cc12,0.377 (inactive),0.799,-2.22,2.62 (inactive),-0.142 (inactive),-0.108 (inactive)
CCCC[C@H]1OB(O)C[C@H]2C1=C(COc1ccccc1)Cn1c(=O)n(-c3ccccc3)c(=O)n12,1.9 (inactive),0.286,-0.902,-7.43 (inactive),-0.309 (inactive),-0.247 (inactive)
COC(=O)[C@@]1(Cc2ccccc2)[C@H]2c3cc(C(=O)N4CCCC4)n(Cc4ccc(OC(F)(F)F)cc4)c3C[C@H]2CN1C(=O)c1ccccc1,0.511 (inactive),0.408,-1.4,-3.01 (inactive),0.182 (inactive),-0.781 (inactive)
O=C1O[C@H](c2ccccc2)[C@H](c2ccccc2)N2[C@H]1[C@@H](C(=O)NC[C@H](O)c1ccccc1)[C@]1(C(=O)Nc3ccccc31)[C@H]2c1ccccc1OCCO,2.18 (inactive),0.807,-0.635,-3.48 (inactive),-0.517 (inactive),-0.538 (inactive)
O=C1CSC(c2cccc([N+](=O)[O-])c2)N1c1ccccc1 (stereo not drawn),0.0504 (inactive),0.143,0.464,1.07 (inactive),0.0304 (inactive),-0.174 (inactive)
C=CCNC(=O)[C@H]1[C@@H]2C(=O)O[C@@H](c3ccccc3)[C@@H](c3ccccc3)N2[C@@H](c2ccc(O)cc2)[C@]12C(=O)N(C(=O)OCCOC)c1ccc(C#CC3(O)CCCCCC3)cc12,1.44 (inactive),0.842,0.351,-2.42 (inactive),-0.213 (inactive),0.382 (inactive)
Cc1ccc(C(C)CC(O)C2C=CC3C(=O)N(Cc4ccccc4)C(=O)C3N2n2cnnc2)o1 (stereo not drawn),0.831 (inactive),0.731,-0.981,-2.57 (inactive),0.0591 (inactive),-0.208 (inactive)
CC(C)C(CO)N1C(=O)[C@@H]2[C@H]3C(=O)OCC=C[C@H]3OC23C=CCN(CCN2CCOCC2)C(=O)[C@@H]13 (stereo partly drawn),0.708 (inactive),0.3,-0.0296,-4.54 (inactive),0.318 (inactive),0.436 (inactive)
COc1ccc(C(=O)Nc2ccc3c(c2)[C@]2(O[C@@H](CCO)[C@H]([Si](C)(C)c4ccc(OC)cc4)[C@H]2C)C(=O)N3Cc2ccccc2)cc1,0.439 (inactive),0.45,-2.88,-1.01 (inactive),-0.583 (inactive),-0.644 (inactive)
CC(=O)NCCCC[C@@H]1NC(=O)[C@H]2C[C@@H](C(=O)NCCCCCN)[C@@H](c3cccc(OCCO)c3)N2C1=O,0.149 (inactive),0.654,0.184,-2.28 (inactive),-1.11 (inactive),-0.661 (inactive)
CCOC(=O)C[C@H]1[C@H](OC(=O)Cc2ccc3c(c2)OCO3)[C@@H](NC(=O)c2ccccc2)c2cc(OCCCO)ccc2N1C(=O)c1ccccc1,-0.0294 (inactive),0.643,-0.385,-3.12 (inactive),-0.454 (inactive),-0.342 (inactive)
COC(=O)C(CC#Cc1ccc2c(c1)[C@]1(C(=O)N2)[C@H](C(=O)N2CCc3cc(OC)c(OC)cc3C2)[C@H]2C(=O)O[C@H](c3ccccc3)[C@H](c3ccccc3)N2[C@@H]1c1ccc(O)cc1)C(=O)OC,0.534 (inactive),0.789,-2.45,-0.323 (inactive),0.297 (inactive),0.826 (inactive)
O=C1OCCC=C[C@H]2OC34C=CCN(Cn5nnc6ccccc65)C(=O)[C@H]3N(CCCCCO)C(=O)[C@@H]4C12 (stereo partly drawn),0.282 (inactive),-0.75,0.561,-4.63 (inactive),1.09 (inactive),1.08 (inactive)
CCCN1C(=O)[C@@H]2Cc3c([nH]c4ccccc34)[C@@H](c3cccc(O)c3)N2C1=O,-0.227 (inactive),0.181,1.39,-0.802 (inactive),-0.0463 (inactive),-0.202 (inactive)
COCCOC(=O)N1C(=O)[C@@]2(c3cc(C#CCNC(N)=O)ccc31)[C@H](c1ccc(OCCO)cc1)N1[C@H](c3ccccc3)[C@H](c3ccccc3)OC(=O)[C@H]1[C@@H]2C(=O)N1CCN(c2ncccn2)CC1,-0.299 (inactive),0.245,-1.91,0.513 (inactive),-0.117 (inactive),-0.434 (inactive)
COC(=O)[C@H]1N=C(c2ccc(OCCCO)cc2)O[C@H]1c1ccccc1CN=[N+]=[N-],0.262 (inactive),0.62,-1.79,-1.53 (inactive),0.0721 (inactive),0.328 (inactive)
[N-]=[N+]=NCc1ccccc1C[C@]1(C(=O)NCCN2CCOCC2)N=C(c2ccc(OCCCO)cc2)O[C@H]1c1ccccc1,0.786 (inactive),0.817,-2.42,-6.23 (inactive),0.0479 (inactive),0.228 (inactive)

SMILES,composite z-score [1],composite z-score [2],z-score [3],z-score [4],z-score [5],z-score [6]
CC(C)C[C@H]1NC(=O)[C@H](C)NC(=O)[C@@]23C(=O)N[C@@H](Cc4ccccc4)C2[C@H](C)[C@@]2(C)O[C@H]2C3/C=C/C/C=C\CNC1=O (stereo partly drawn),1.2 (inactive),0.685,0.96,-6.14 (inactive),-0.454 (inactive),-0.576 (inactive)
COC(=O)[C@]1(Cc2ccccc2CN=[N+]=[N-])N=C(c2ccc(OCCCO)cc2)O[C@@H]1c1ccccc1,0.0835 (inactive),0.534,-2.17,-4.62 (inactive),-0.346 (inactive),-0.91 (inactive)
C=CCOC(=O)[C@H]1[C@@H]2C(=O)O[C@@H](c3ccccc3)[C@@H](c3ccccc3)N2[C@@H](c2ccc(OCCOC(=O)[C@H]3C[C@H]4C(=O)N[C@@H](CCCCN(C)C)C(=O)N4[C@H]3c3ccc(O)cc3)cc2)[C@]12C(=O)Nc1ccccc12,0.275 (inactive),0.582,-0.216,4.13 (inactive),-0.685 (inactive),-0.308 (inactive)
COC(=O)[C@@]1(Cc2ccc(OC)cc2)[C@H]2c3cc(C(=O)N4CCCC4)n(CCF)c3C[C@H]2CN1C(=O)c1ccccc1,1.24 (inactive),0.388,-1.8,-5.44 (inactive),0.128 (inactive),-0.0625 (inactive)
COc1cc(C(O)C2C=CC3C(=O)NC(=O)C3N2Nc2ccc(Cl)cc2Cl)cc(OC)c1OC (stereo not drawn),0.587 (inactive),0.619,-0.395,-6.07 (inactive),0.136 (inactive),0.148 (inactive)
O=C1N(Cc2ccccc2)c2ccccc2[C@H]2OC(c3ccc(OCCCO)cc3)=N[C@@]12CCS(=O)(=O)c1ccccc1,0.0535 (inactive),0.371,-2.56,-1.54 (inactive),-0.103 (inactive),-0.0726 (inactive)
NC(=O)NCC#Cc1ccc2c(c1)[C@]1(C(=O)N2)[C@H](c2ccc(OCCO)cc2)N2[C@H](c3ccccc3)[C@H](c3ccccc3)OC(=O)[C@H]2[C@@H]1C(=O)N1CCN(c2ncccn2)CC1,0.0244 (inactive),0.353,0.149,0.314 (inactive),0.432 (inactive),1.09 (inactive)
O=C(N1CCOCC1)[C@@]1(CCS(=O)(=O)c2ccccc2)COC(c2ccc(OCCCO)cc2)=N1,0.429 (inactive),0.599,-1.34,-5.88 (inactive),0.145 (inactive),0.273 (inactive)
COC(=O)[C@@]1(Cc2ccccc2N=[N+]=[N-])N=C(c2ccc(OCCCO)cc2)O[C@H]1c1ccccc1,0.37 (inactive),0.601,-1.85,-3.98 (inactive),0.069 (inactive),-0.447 (inactive)
O=C1C2C=CC(C(O)c3ccc(Br)cc3)N(Nc3ccccc3)C2C(=O)N1c1ccccc1 (stereo not drawn),0.65 (inactive),0.324,-0.18,-3.62 (inactive),0.348 (inactive),0.453 (inactive)
NC(=O)[C@@H]1[C@H]2C(=O)O[C@H](c3ccccc3)[C@H](c3ccccc3)N2[C@H](c2ccccc2OCCO)[C@@]12C(=O)Nc1ccc(C#CCCO)cc12,0.585 (inactive),0.588,0.291,-5.7 (inactive),-0.266 (inactive),-0.161 (inactive)
CC(C)c1ccc(NN2C(C(O)c3ccccn3)C=CC3C(=O)N(c4ccccc4)C(=O)C32)cc1 (stereo not drawn),1.17 (inactive),0.69,-0.723,-4.86 (inactive),0.236 (inactive),0.375 (inactive)
C=C(C)[C@@H]1CC=C(C(O)C2C=CC3C(=O)N(C4CCCCC4)C(=O)C3N2Nc2ccc(OC)cc2)CC1 (stereo partly drawn),0.376 (inactive),0.505,-0.409,-3.47 (inactive),-0.385 (inactive),-0.393 (inactive)
C[C@@]1([C@@H](NC(=O)c2cccs2)c2ccc(-c3ccccc3)cc2)C[C@H]1C1CCCCC1,-0.592 (inactive),-0.0139,-0.972,-0.431 (inactive),0.193 (inactive),-0.421 (inactive)
O=C1c2ccccc2[C@](Cc2ccccc2I)(C(=O)NCC(F)(F)F)[C@H](c2ccc(CO)cc2)N1Cc1ccccc1,0.164 (inactive),0.647,-0.945,-4.04 (inactive),-0.25 (inactive),-0.634 (inactive)
O=C1OCC=C[C@H]2OC34C=CCN(CCN5CCOCC5)C(=O)[C@H]3N(CCCCCO)C(=O)[C@@H]4[C@@H]12 (stereo partly drawn),0.102 (inactive),0.609,-0.285,-6.05 (inactive),0.513 (inactive),-0.209 (inactive)
